An excerpt weighted towards active compounds, which were near 3.6% of everything screened.
TRHR ag = qHTS for Small Molecule Agonists and Allosteric Enhancers of Human TRH Receptor: Primary Screen for Agonists; activation, % at 2 µM; AID 493084, 2011; TRHR cells, calcium flux fluo-8, FDSS agonist mode; Thyrotropin-releasing hormone receptor (Homo sapiens), P34981; 360,000 compounds, 0.18% hits; also: 0% is about no effect
Target sequence (P34981 whole entry, looked up): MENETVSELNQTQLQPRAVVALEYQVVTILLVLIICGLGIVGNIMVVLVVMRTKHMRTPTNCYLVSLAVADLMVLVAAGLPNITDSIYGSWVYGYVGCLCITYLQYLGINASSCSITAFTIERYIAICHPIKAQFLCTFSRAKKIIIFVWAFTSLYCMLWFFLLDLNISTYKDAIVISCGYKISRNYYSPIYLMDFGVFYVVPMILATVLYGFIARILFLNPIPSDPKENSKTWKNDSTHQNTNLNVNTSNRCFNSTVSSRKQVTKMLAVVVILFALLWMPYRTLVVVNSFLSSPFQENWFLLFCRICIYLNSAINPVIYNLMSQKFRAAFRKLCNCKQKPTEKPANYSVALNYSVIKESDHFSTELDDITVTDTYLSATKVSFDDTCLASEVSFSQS
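Read-out: compound-evoked intracellular calcium rise in TRHR cells, fluo-8 dye, kinetic FDSS fluorescence at 1 s/cycle following a 10-cycle baseline. Cells cultured overnight before dye loading (30 min–1.5 h, RT).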
D1 PAM = Potentiators of Human D1 Dopamine Receptor: qHTS; HEK293 TREx D1 cells, calcium flux, dopamine EC20 potentiation; potentiation, % at 10 µM; 360,000 compounds, 0.036% hits; in the data active = potentiation above about 30%; also: 0% is about no effect
TRHR PAM = qHTS for Small Molecule Agonists and Allosteric Enhancers of Human TRH Receptor: Primary Screen for Enhancers. Thyrotropin-releasing hormone receptor (Homo sapiens), P34981. TRHR cells, fluo-8 calcium fluorescence, EC20 TRH enhancement. enhancement, % at 2 µM. 360,000 compounds, 0.66% hits. AID 493056, 2011; in the data active = enhancement above about 30%; also: 0% is about no effect
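TRHR-expressing cells loaded with fluo-8 calcium dye were read kinetically (ex 480/em 530) during compound addition, then stimulated with an EC20 of TRH (10 nM final). Enhancement of the Gq-mediated intracellular calcium response was scored.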
LDHA block = qHTS assay for inhibitors of human lactate dehydrogenase; L-lactate dehydrogenase A chain (Homo sapiens), P00338; purified LDHA, NADH/diaphorase-resazurin fluorescence; hits give low values; activity change, % (values are at about 110 or 230 µM); 480,000 compounds, 0.15% hits; in the data active = activity change below about -30%;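 also: plate controls were DMSO wells for no effect and wells without enzyme for full effect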
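Human LDH5 at 2 nM final in Tris HCl pH 7.4 with 0.06 mM NADH and 0.2 mM pyruvate, reacted 5 minutes at room temperature. Remaining NADH coupled via diaphorase/resazurin; resorufin fluorescence read at 0 and 20 minutes, normalized to enzyme-free and DMSO wells.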
D1 agonist = Allosteric Agonists of the Human D1 Dopamine Receptor: qHTS; D(1A) dopamine receptor (Homo sapiens), P21728; HEK293 T-REx D1 cells, calcium flux, agonist mode; activation, % at 2 µM; 360,000 compounds, 1% hits; AID 504660, 2011; also: 0% is about no effect
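Agonism was scored from calcium flux recorded over 180 s (1 read/s) after pintool compound addition, following a 10-cycle baseline. Cells were inducible force-coupled HEK293 TREx D1, plated overnight at 30 C and loaded with no-wash calcium dye.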
D1 antag = Antagonist of Human D 1 Dopamine Receptor: qHTS; D(1A) dopamine receptor (Homo sapiens), P21728; HEK293 TREx D1 cells, calcium flux, dopamine EC80; hits give low values; activity change, negative = inhibition, % at 10 µM; 360,000 compounds, 3.2% hits; AID 504652, 2011; in the data active = activity change below about -30%; also: % is scaled to controls: 0 for no effect and ±100 for the full control effect
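Antagonism measured as reduced calcium response to an EC80 dopamine addition following 180 s compound pre-read; cells were inducible HEK293 Trex D1 plated overnight at 30 C, read kinetically at 1 cycle/sec.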
* marks the source's active call; other numbers are inactive results; / = no result shown; ! = not confirmed by another sample. Rule as the data show it, unless noted: active = activation above about 30%; inactive = the rest.

SMILES	TRHR ag	D1 PAM	TRHR PAM	LDHA block	D1 agonist	D1 antag
O=C(CSc1nc(-c2cccs2)nc2ccccc12)N1CCC1	/	/	/	4	/	/
COCC1CCN(Cc2cn(Cc3ccccc3)nc2-c2cc3ccccc3o2)CC1	-2	-2	4	-2	39*	-1
CCOC(=O)Cc1csc(NC(=O)c2cccc([N+](=O)[O-])c2)n1	0	-10	1	-1	9	-31*
Cc1ccsc1/C=N/NC(=O)c1c[nH]c2ccccc12	0	-7	7	0	0	5
Cc1ccc(Oc2nccc(-c3ccc(Cl)cc3)n2)cc1	0	-19	2	-4	26	-30*
O=C1NC(=S)SC1=Cc1ccccc1C(=O)O	/	/	/	-9	/	/
O=C(N/N=C/c1ccc([N+](=O)[O-])o1)c1ccc(NC(=O)C2CCCCC2)cc1	/	/	/	2	/	/
CCCOC(=O)c1cc(-c2ccc(OC)cc2)nc2ccccc12	/	/	/	11	/	/
CCCCn1nnc(NC(=O)c2cc3ccccc3o2)n1	2	6	4	-5	2	-36*
Cc1ccc(C)c(NC(=O)CN2C(=O)COc3ccc(Cl)cc32)c1	0	-5	7	-2	0	-17
COc1ccc2c(c1OC)C(=O)OC2CC(=O)O (stereo not given)	1	0	-1	-10	1	-30*
CCCCOc1ccc(C(=O)CCN2CCCCC2)cc1	4	-4	-12	-3	4	-35*
CSCCCNC(=S)Nc1ccc(N2CCOCC2)cc1N1CCOCC1	1	-10	-3	0	1	6
CCc1ccc(C2N=C(N)Nc3nc4ccccc4n32)cc1 (stereo not given)	-1	-3	6	-3	4	-14
CC(C)(C)SCCNC(=O)/C=C/c1cccc([N+](=O)[O-])c1	0	-1	-1	-1	6	2
COc1ccccc1OCCNC(=O)COc1cc2oc(=O)cc(C)c2cc1Cl	/	/	/	7	/	/
CCN1CCN(c2ccc(S(=O)(=O)N3CCOCC3)cc2NC(=O)c2cc(Cl)nc3ccccc23)CC1	0	-4	-6	-3	4	-33*
O=C(Nc1ccc(Cl)c(Cl)c1)c1cccc(S(=O)(=O)NCc2cccnc2)c1	0	-4	-5	-8	9	-31*
CC(C)Cc1ccc(C(C)C(N)=NCCc2ccccc2)cc1 (stereo not given)	3	-8	-6	-14	30*	20
COc1ccc(Cl)cc1NC(=O)C(C)OC(=O)c1cc(CO)oc1C (stereo not given)	/	/	/	4	/	/
O=C1NC(=S)S/C1=C\c1cc(Cl)ccc1Cl	/	/	/	-31*	/	/
CCN(CC)c1ccc2cc(S(=O)(=O)c3ccc(Cl)cc3)c(=O)oc2c1	110*	21	7	-10	272*	-7
COc1ccc(CN2CCc3ccc(NC(=O)CCc4ccccc4OC)cc3C2)c(O)c1	1	-20	-2	2	2	-83*
CSc1cccc(NC(=S)Nc2cc(C)ccc2C)c1	1	-6	-5	-5	2	-40*
CCOC(=O)c1nn(-c2ccccc2)c(=O)cc1OCC(=O)Nc1cc(C)ccc1OC	1	6	2	-3	2	-4
SMILES	TRHR ag	D1 PAM	TRHR PAM	LDHA block	D1 agonist	D1 antag
Cc1ccccc1-n1c(SC(C)C(=O)c2ccc(Cl)cc2)nnc1N1CCOCC1 (stereo not given)	/	/	/	-8	/	/
c1ccc2sc(C34CC5CC(CC(C5)C3)C4)nc2c1	/	/	/	5	/	/
Cc1ccc2nc(N3C(=O)C(O)=C(C(=O)c4ccc(C)o4)C3c3cccc(O)c3)sc2c1 (stereo not given)	1	-4	-2	2	4	-35*
Cc1ccc(C)c(S(=O)(=O)NCc2ccc(C(=O)N3CCN(c4ccccc4)CC3)cc2)c1	1	-2	15	-1	5	-7
CC1=Nc2ccccc2/C1=C/c1ccc(N(C)C)cc1	/	/	/	3	/	/
CC(C)NC(=O)c1nc(-c2ccc3[nH]ccc3c2)no1	/	/	/	-3	/	/
CC1(C)CC(CNCc2ccco2)CCO1 (stereo not given)	/	/	/	-13	/	/
CCN(CC)S(=O)(=O)c1cccc(NC(=O)c2ccc(SC)cc2OC)c1	1	-9	-3	-3	29	0
S=C(NCc1ccccc1)NC1CC1	/	/	/	1	/	/
COc1cccc(Cn2c(N)c(C#N)c3nc4ccccc4nc32)c1OC	-1	-2	8	5	7	-43*
O=C(CCc1ccc(S(=O)(=O)N2CCOCC2)cc1)OCc1nc2ccccc2s1	-1	2	-9	2	33*	-9
CCc1nc(C)c(C#N)c2cc(OC)c(OC)cc12	-1	-6	6	-1	0	-34*
COc1ccc(CN(C(=O)c2cc(=O)c3ccccc3o2)C2CCS(=O)(=O)C2)cc1OC (stereo not given)	0	13	-3	0	4	-37*!
COc1ccccc1-c1cc(C(=O)NC2CCCC2)no1	0	-8	12	-2	3	-32*
COc1cc2ccccc2cc1C(=O)N(CCN(C)C)c1nc2ccc(Br)cc2s1	0	-11	-4	-3	5	-29
CCN(CC(=O)NCc1cccs1)C(=O)C1CC(=O)N(c2ccc(OC)cc2OC)C1 (stereo not given)	0	-4	7	-3	-2	-34*
CCC(CO)NS(=O)(=O)c1cc(C)c(Cl)cc1Cl (stereo not given)	/	/	/	4	/	/
COc1ccc(CCNC(=O)Cn2c(=O)n(-c3cc(F)ccc3F)c(=O)c3sccc32)cc1OC	0	-3	-5	-2	0	-1
CC(C)(C)c1ccccc1OCCCCCNCCO	3	-6	22	-11	33*	18
COC(=O)c1ccc[n+](CC(=O)c2ccc(Br)cc2)c1	0	0	-6	-2	5	-35*
COc1ccccc1N1CCN(C2CCCN(C(=O)CN3CCCC3=O)C2)CC1 (stereo not given)	0	-4	7	0	-1	-32*
COc1ccc(N2C(S)=C(C#N)C(=O)NC2c2ccc(OC)c(OC)c2)cc1 (stereo not given)	0	-4	30*	7	1	5
Cc1ccc(-n2ncc3c(NCCc4ccc(S(N)(=O)=O)cc4)ncnc32)cc1	0	-4	-4	-6	-3	-48*
